Assay outcomes deposited in PubChem BioAssay by Johns Hopkins Ion Channel Center.
KCNQ2 inh = inhibitors of rat KCNQ2 potassium channel | O88943 | CHO-K1 KCNQ2, FluxOR thallium flux, 20 min; stronger effect = lower value | B-score at 10 µM | 310,000 compounds, 1.1% hits;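 active means fluorescence ratio B-score at most minus 3 library SDs, with starting brightness B-score within 2 library SDs, cut at about -5.5 in these data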
Target sequence (O88943 whole entry, looked up): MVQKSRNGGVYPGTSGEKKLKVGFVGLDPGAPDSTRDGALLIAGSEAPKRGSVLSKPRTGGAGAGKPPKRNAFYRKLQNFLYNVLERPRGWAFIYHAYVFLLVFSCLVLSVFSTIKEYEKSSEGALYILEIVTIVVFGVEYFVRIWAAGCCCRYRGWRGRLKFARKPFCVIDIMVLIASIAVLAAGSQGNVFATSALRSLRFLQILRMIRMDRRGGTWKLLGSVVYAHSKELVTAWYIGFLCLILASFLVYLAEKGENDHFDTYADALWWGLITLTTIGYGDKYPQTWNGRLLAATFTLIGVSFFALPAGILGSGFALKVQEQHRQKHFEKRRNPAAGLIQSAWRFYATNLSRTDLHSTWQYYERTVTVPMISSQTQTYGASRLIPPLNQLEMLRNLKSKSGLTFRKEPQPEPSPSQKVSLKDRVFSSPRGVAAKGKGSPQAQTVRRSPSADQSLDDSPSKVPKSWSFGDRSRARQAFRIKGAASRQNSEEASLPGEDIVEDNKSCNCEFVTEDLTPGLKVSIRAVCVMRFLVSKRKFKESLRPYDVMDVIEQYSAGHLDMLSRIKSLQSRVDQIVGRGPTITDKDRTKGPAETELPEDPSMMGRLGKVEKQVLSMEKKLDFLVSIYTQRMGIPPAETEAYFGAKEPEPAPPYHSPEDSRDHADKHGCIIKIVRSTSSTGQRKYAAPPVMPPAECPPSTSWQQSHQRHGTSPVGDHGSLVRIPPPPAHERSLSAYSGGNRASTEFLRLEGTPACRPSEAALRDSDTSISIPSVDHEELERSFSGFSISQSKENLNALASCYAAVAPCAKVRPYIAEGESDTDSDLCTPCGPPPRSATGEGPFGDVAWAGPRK
KCNQ2 pot = potentiators of rat KCNQ2 potassium channel; B-score at 10 µM; 310,000 compounds, 0.54% hits; O88943; AID 2239; CHO-K1 KCNQ2, FluxOR thallium flux fluorescence; stronger effect = higher value;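 active means fluorescence ratio B-score at least 3 SD of library B-scores, with initial fluorescence B-score within 3 of them, cut at about 5.3 in these data; same plate scores as AID 2156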;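 further: B-score of peak minus minimum over baseline fluorescence ratio after K+ and Tl+ stimulus; positive B-score means potentiation of KCNQ2 with more thallium influx and brighter signal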
An asterisk follows results filed as active; i = inactive; / = no result given. Sampled rows, rich in hits. Any-hit rate of the full collection: about 1.6%.

SMILES | KCNQ2 inh | KCNQ2 pot
Clc1ccc(C2=C3CCCCn4c(-c5ccccc5)c[n+](c43)C2)cc1 | -6.4* | -6.4
O=C(CSc1nnc(-c2cccs2)n1Cc1ccccc1)NCc1ccc2c(c1)OCO2 | i | /
O=C(NC1CCCCC1)c1ccc(CS(=O)(=O)c2ccc(Cl)cc2)o1 | i | 0.98
COc1cc2c(cc1OC)CN(C(=O)c1cc(S(=O)(=O)N3CCOCC3)ccc1C)CC2 | i | 0.67
C=CCN(C)CC/C=C1\c2ccccc2CSc2ccccc21 | i | /
CCOC(=O)c1ccccc1NC(=O)CSc1nnc(COc2ccccc2C)n1C | -7.1* | -7.1
Cc1ccc2c(c1)c1c3n2CCCNC3CCC1 (centres undefined) | i | /
c1ccc(-c2nccc3ccccc23)cc1 | i | 0.17
CC(C)(C)c1ccc(/C=C2\SC(=O)N(CCNC(=O)c3cccc(S(=O)(=O)N4CCOCC4)c3)C2=O)cc1 | i | 1.4
CCC(=O)N(CCC(Cc1ccccc1)c1ccc2c(c1)OCO2)Cc1ccccc1F (centres undefined) | i | /
COCCNC(=O)Cn1cc(/C=C(\C#N)C(=O)NC2CCCC2)c2ccccc21 | i | 0.82
COc1ccc(S(=O)(=O)N2CCN(C(=O)c3ccco3)CC2)cc1C(C)(C)C | i | 0.01
CCOC(=O)/C(C)=N/Nc1nc(-c2ccc(NC(C)=O)cc2)cs1 | i | 2.1
Cc1sc(NC(=O)CN2CCOCC2)c(C(=O)c2ccccc2)c1C | i | /
Cc1cc(C)cc(NC(=S)/C(=C(\[O-])c2ccc(Cl)s2)[n+]2cccc(C)c2)c1 | -6* | -6
CCc1ccc2c(c1)C1(SC(NC(C)=O)=NN1C(C)=O)C(=O)N2CC (centres undefined) | i | 0.23
COc1ccc(NC(=O)CCc2nnc3ccc(N4CCC(C)CC4)nn23)cc1OC | i | /
Cn1c(=O)c(C(=O)NCc2ccccc2Cl)c(O)c2ccccc21 | i | /
COc1ccccc1C(=O)NC(CCSC)C(=O)N1CCC(Cc2ccccc2)CC1 (centres undefined) | -7.2* | -7.2
CNC(=O)c1sccc1SCc1ccc(Cl)cc1Cl | i | /
CCCOc1ccc(CN(CCC#N)C(=S)NC(=O)c2ccccc2)cc1 | i | 7.1*
CCc1ccccc1N(CC(=O)N1CCc2ccccc2C1)S(C)(=O)=O | i | 0.01
CCS(=O)(=O)N1Cc2ccccc2CC1C(=O)NCC12CC3CC(CC(C3)C1)C2 (centres undefined) | -7.1* | -7.1
CC(C(=O)NC1CCCC1)N(C(=O)c1ccc(-c2ccccc2)[nH]1)c1ccccc1F (centres undefined) | -6.5* | -6.5
CC(C)Oc1ccc(CNC(=O)c2cc(S(=O)(=O)N3CCOCC3)cn2C)cc1 | i | /
SMILES | KCNQ2 inh | KCNQ2 pot
Cc1ccc(C)n1-n1cnc2sc3c(c2c1=O)CCCCC3 | -7.5* | -7.5
Clc1ccccc1OCc1nnc(-c2ccccc2Br)o1 | i | /
CC(=O)Nc1ccc(NC(=O)C2CC(=O)N(c3ccc(Cl)cc3)C2)cc1 (centres undefined) | i | /
CC(C)NC(=O)CSc1nc2ccccc2n1CC(=O)N(C(C)C)C(C)C | i | 0.34
CCn1c(CC(=O)Nc2ccccc2)nnc1SCC(=O)Nc1ccccc1C(=O)OC | i | 0.48
CC(=O)N/N=c1\sc2ccccc2n1C | i | 0.49
COC(=O)c1ccc(OCCN2CCCCCC2)cc1 | i | /
Clc1ccccc1CSc1snnc1-c1ccccc1 | -5.5* | -5.5
Cc1ccc(OCC(=O)N2N=C(c3ccc(Cl)cc3)CC2c2ccco2)c([N+](=O)[O-])n1 (centres undefined) | -8.3* | -8.3
CCOc1ccc(C(=O)N2CCN(c3cccc(C)c3C)CC2)cc1 | -5.8* | -5.8
O=C(Cc1ccc(Cl)cc1)Nc1ccccc1Sc1ccccc1 | i | 7.8*
COc1ccc(C)cc1NC(=O)CCNS(=O)(=O)c1ccc2c(c1)CC(C)N2C(C)=O (centres undefined) | i | /
C[C@@H](NC(=O)[C@@H]1Cc2ccccc2CN1)C(=O)Nc1ccc2c(c1)OCCO2 | i | /
Cc1sc2ncn(CC(=O)NCCCN3CC(C)CC(C)C3)c(=O)c2c1S(=O)(=O)N1CC(C)CC(C)C1 (centres undefined) | i | 0.5
COc1ccc(NC(=O)CCC(=O)Nc2ccc3nc(N4CCOCC4)cc(C)c3c2)c(OC)c1 | i | 0.24
CCOc1cc(N2CCOCC2)c(OCC)cc1NC(=O)CN1CCC(Cc2ccccc2)CC1 | i | 6.1*
COc1cc(/C=C(/NC(=O)c2ccccc2)C(=O)Nc2ccccc2)c([N+](=O)[O-])cc1OC | -6.6* | -6.6
COc1cc(/C(C)=C/c2ccccc2)c2c(c1)oc1ccccc12 | i | /
N/C(=N\OC(=O)CCC1CCCC1)c1cccc([N+](=O)[O-])c1 | i | 5.8*
Cc1ccc(C(=O)N/C(=C\c2cn(C)c3ccccc23)C(=O)N2CCOCC2)cc1 | -6.3* | -6.3
Cn1cc(CCNC(=O)C2CCC(=O)N(CCc3ccc(Cl)cc3)C2)cn1 (centres undefined) | i | 0.57
COc1ccc(-c2nn(-c3ccccc3)cc2C(=O)NC(=S)NNC(=O)c2ccncc2)cc1 | i | /
CCOc1ccccc1Nc1cc(C)c2cccc(C)c2n1 | -5.8* | -5.8
O=S(=O)(c1ccc(Oc2ccc(Cl)cc2)c(S(=O)(=O)N2CCCCC2)c1)N1CCCCC1 | -7.2* | -7.2
COCCn1c(SCc2nnc(-c3ccccc3)o2)nc2sc3c(c2c1=O)CCC3 | -6.6* | -6.6
SMILES | KCNQ2 inh | KCNQ2 pot
CCC1(CC)Cc2ccccc2-c2nc(-c3ccccc3)oc(=O)c21 | i | /
COCCNC(=O)Cn1cnc2c(cnn2-c2ccc(C)cc2)c1=O | i | 1.3
Cc1ccc(CNCC(O)(c2ccccc2)c2ccc(Cl)cc2)cc1 (centres undefined) | -6.4* | -6.4
Cc1cccc(N2CCN(C(=O)C(C)n3nc(C)n4c(cc5occc54)c3=O)CC2)c1C (centres undefined) | -6.1* | -6.1
CN(C)c1cc(Nc2ccc(O)cc2)c([N+](=O)[O-])c2nonc12 | i | /
Cc1cccc(NCc2nc3ccccc3n2C)c1 | i | 0.47
O=S(=O)(NCc1ccccc1)NCc1cccc(C(F)(F)F)c1 | i | 0.02
OCC1(Cc2cccc(Cl)c2)CCCN(Cc2ccc(F)c(F)c2)C1 (centres undefined) | i | /
O=C(Nc1ccc(F)cc1F)c1cccn1-c1ncc(C(F)(F)F)cc1Cl | i | /
COc1ccc(NC(=O)c2cn(-c3ccccc3)nc2-c2cc3ccccc3o2)cc1 | -6* | -6
COc1ccccc1N1CCN(C(=O)CCCn2nc(C)c([N+](=O)[O-])c2C)CC1 | i | /
Cc1ccc(CN2CCN(c3cccc4[nH]ccc34)CC2)cc1 | i | 0.93
CCOC(=O)c1cc(C#N)c(Nc2ccc(C)cc2)nc1C(F)(F)F | i | /
CC(=O)c1cccc(NC(=O)C(OC(=O)c2cccc(S(=O)(=O)N(C)c3ccccc3)c2)c2ccccc2)c1 (centres undefined) | -5.5* | -5.5
CCOC(=O)c1c(NC(=O)/C=C/C(=O)O)sc(C)c1-c1ccc(C(C)(C)C)cc1 | i | 7*
COc1ccccc1NCc1nnc(-c2ccccc2)o1 | i | 0.12
O=C(CSc1nnc(COc2ccc(F)cc2)o1)N1c2ccccc2CCc2ccccc21 | -6.6* | -6.6
CCN(CC)C(=O)N1CCc2ccccc2C1CN1C(=O)c2ccccc2C1=O (centres undefined) | -6.2* | -6.2
CC1=C(C(=O)OC(C)C)C(c2ccc3c(c2)OCO3)NC(=O)N1 (centres undefined) | i | 0.47
CCOC(=O)C1=C(COC(=O)c2ccc(OC(C)C)cc2)NC(=O)NC1C (centres undefined) | i | 2.2
C=CCN1C(=O)[C@@H]2Cc3c([nH]c4ccccc34)C(c3cc(OC)c(OC)c(OC)c3)N2C1=S (some centres undefined) | -6.1* | -6.1
